The record followed here is PubChem BioAssay (EPA / NIEHS).

Activity calls are given as the source filed them. Rule for the calls: active = hit-call score of the fitted dose curve at least 0.9, where 1 is the maximum; inactive = score below 0.9.

Common to all, as to details: mRNA level, 48 h; actives raise or lower the signal
Read-out in test [1]: Glutathione S-transferase M3 (GSTM3), GSTM3 (gene 2947)
Nature of the test: LTEA_HepaRG_GSTM3: Life Technologies and Expression Analysis (LTEA) Assay for Glutathione S-transferase M3 (GSTM3) using HepaRG (AID 2283501). The procedure, abridged: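 Expression of GSTM3 is determined by qRT-PCR in human liver HepaRG cells treated 48 h with an 8-point half-log range from 100 uM in 0.5% DMSO.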

Read-out in test [2]: Heat shock 70 kDa protein 1 (HSPA1A), gene 3303
Nature of the test: LTEA_HepaRG_HSPA1A: Life Technologies and Expression Analysis (LTEA) Assay for Heat shock 70 kDa protein 1 (HSPA1A) using HepaRG (AID 2283502). The procedure, abridged: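 Cells were plated and cultured for 48 h, then switched to serum-free induction medium. Chemicals were added at eight half-log concentrations up to 100 uM for 48 h. RNA was then isolated and HSPA1A measured by qRT-PCR with bidirectional curve fitting against DMSO.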

Read-out in test [3]: Hypoxia-inducible factor 1-alpha (Homo sapiens) (UniProt Q16665)
Nature of the test: LTEA_HepaRG_HIF1A: Life Technologies and Expression Analysis (LTEA) Assay for Hypoxia-inducible factor 1 (HIF1A) Trancription factor using HepaRG (AID 2283503). The method in brief:
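HIF1A transcript level read by qRT-PCR (ACTB, GAPDH, POLR2A normalization) after 48 h chemical exposure of HepaRG cultures. Eight half-log concentrations, top 100 uM, 0.5% DMSO vehicle, duplicates; bidirectional curve fit against DMSO baseline.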

Read-out in test [4]: 3-Hydroxy-3-Methylglutaryl-CoA Synthase 2 (HMGCS2), HMGCS2 (gene 3158)
Put plainly: LTEA_HepaRG_HMGCS2: Life Technologies and Expression Analysis (LTEA) Assay for 3-Hydroxy-3-Methylglutaryl-CoA Synthase 2 (HMGCS2) using HepaRG (AID 2283504). The method in brief:
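This steatosis marker was read as HMGCS2 mRNA change in HepaRG cells treated 48 h with up to 100 uM chemical. Normalisation used housekeeping genes; activity in either direction was fitted relative to 0.5% DMSO vehicle.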

Read-out in another test: HGF (gene 3082)
Nature of the test: LTEA_HepaRG_HGF: Life Technologies and Expression Analysis (LTEA) Assay for Hepatocyte Growth Facto (HGF) using HepaRG (AID 2283505). The procedure, abridged: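 Using HepaRG monolayers kept in 0.5% DMSO, chemicals were tested in duplicate over eight half-log concentrations from 100 uM for 48 h. Endpoint: HGF mRNA change relative to DMSO, normalized to ACTB/GAPDH/POLR2A.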

Read-out in test [5]: Insulin Like Growth Factor 1 (IGF1), IGF1 (gene 3479)
Nature of the test: LTEA_HepaRG_IGF1: Life Technologies and Expression Analysis (LTEA) Assay for Insulin Like Growth Factor 1 (IGF1) using HepaRG (AID 2283506). The procedure, abridged: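 Cells are thawed, plated and cultured 48 h, then exposed in duplicate to chemical (highest 100 uM, half-log steps, 0.5% DMSO) for another 48 h. Total RNA is analysed by Fluidigm qRT-PCR for IGF1 expression relative to vehicle.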

Read-out in test [6]: Intercellular Adhesion Molecule 1 (ICAM1), ICAM1 (gene 3383)
Nature of the test: LTEA_HepaRG_ICAM1: Life Technologies and Expression Analysis (LTEA) Assay for Intercellular Adhesion Molecule 1 (ICAM1) using HepaRG (AID 2283507). The procedure, abridged: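 Using the human liver line HepaRG, compounds are tested in duplicate over 48 h at concentrations up to 100 uM. Expression is determined by TaqMan qRT-PCR, normalized to endogenous controls, and analysed relative to 0.5% DMSO vehicle.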

Read-out in test [7]: Insulin-like growth factor-binding protein 1 (IGFBP1), IGFBP1 (gene 3484)
Nature of the test: LTEA_HepaRG_IGFBP1: Life Technologies and Expression Analysis (LTEA) Assay for Insulin-like growth factor-binding protein 1 (IGFBP1) using HepaRG (AID 2283508). The procedure, abridged:
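HepaRG, 48 h, 8 conc. (max 100 uM, half-log), duplicates, 0.5% DMSO. Readout: TaqMan qRT-PCR, ACTB/GAPDH/POLR2A normalisation. Fit: bidirectional vs DMSO.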

Read-out in test [8]: Interleukin 6 (IL6), IL6 (gene 3569)
Put plainly: LTEA_HepaRG_IL6: Life Technologies and Expression Analysis (LTEA) Assay for Interleukin 6 (IL6) using HepaRG (AID 2283509). The method in brief:
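Changes in IL6 mRNA, up or down relative to 0.5% DMSO controls, were derived from concentration-response curves in human HepaRG cells treated for 48 h at up to 100 uM, with ACTB, GAPDH and POLR2A as normalizers.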

Read-out in test [9]: Potassium channel subfamily K member 1 (KCNK1), KCNK1 (gene 3775)
Put plainly: LTEA_HepaRG_KCNK1: Life Technologies and Expression Analysis (LTEA) Assay for Potassium channel subfamily K member 1 (KCNK1) using HepaRG (AID 2283511). The method in brief: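 Human HepaRG cultures receive test chemicals for 48 h in 0.5% DMSO, top concentration 100 uM with half-log dilutions. Induction or suppression of KCNK1 mRNA relative to DMSO is derived by bidirectional fitting of qRT-PCR data.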

Read-out in test [10]: Keratin 19 (KRT19), KRT19 (gene 3880)
Put plainly: LTEA_HepaRG_KRT19: Life Technologies and Expression Analysis (LTEA) Assay for Keratin 19 (KRT19) using HepaRG (AID 2283512). The method in brief: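 Readout is qRT-PCR of KRT19 mRNA, normalized to ACTB, GAPDH and POLR2A, from HepaRG cells treated 48 h with eight-point half-log dilutions topping at 100 uM. Activity in either direction is scored relative to 0.5% DMSO vehicle.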

Read-out in test [11]: JUN Transcription Factor, JUN (gene 3725)
Nature of the test: LTEA_HepaRG_JUN: Life Technologies and Expression Analysis (LTEA) Assay for JUN Transcription Factor using HepaRG (AID 2283513). The method in brief:
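Read-out is JUN transcript level by TaqMan qRT-PCR, normalized to ACTB, GAPDH and POLR2A, after 48 h chemical treatment of HepaRG cells. Concentration-response spanned eight half-log points up to 100 uM in 0.5% DMSO.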

Read-out in test [12]: Lipase C (LIPC), LIPC (gene 3990)
Put plainly: LTEA_HepaRG_LIPC: Life Technologies and Expression Analysis (LTEA) Assay for Lipase C (LIPC) using HepaRG (AID 2283514). The procedure, abridged:
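In this multiplexed gene-expression screen, human HepaRG cultures received test chemicals for 48 h across eight concentrations with 100 uM highest, in duplicate. Values reflect LIPC mRNA induction or suppression versus DMSO vehicle, from normalized qRT-PCR.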

Read-out in test [13]: Lipoprotein lipase (LPL), LPL (gene 4023)
Nature of the test: LTEA_HepaRG_LPL: Life Technologies and Expression Analysis (LTEA) Assay for Lipoprotein lipase (LPL) using HepaRG (AID 2283515). The procedure, abridged:
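Concentration-response testing used half-log steps from 100 uM in 0.5% DMSO on human HepaRG cells, 48 h, duplicate wells. Phenobarbital 1 mM served as induction control; LPL mRNA was normalized to ACTB, GAPDH, POLR2A.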

Read-out in test [14]: MicroRNA 122 (MIR122), gene 406906
Put plainly: LTEA_HepaRG_MIR122: Life Technologies and Expression Analysis (LTEA) Assay for MicroRNA 122 (MIR122) using HepaRG (AID 2283516). Note: the transcript read is the microRNA miR-122. The procedure, abridged: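 Human liver HepaRG cultures receive test chemicals for 48 h at eight half-log concentrations from 100 uM. Expression is quantified by qRT-PCR with ACTB/GAPDH/POLR2A normalization and fitted bidirectionally against 0.5% DMSO.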

Read-out in test [15]: matrix metalloproteinase-10 (MMP10), MMP10 (gene 4319)
Nature of the test: LTEA_HepaRG_MMP10: Life Technologies and Expression Analysis (LTEA) Assay for matrix metalloproteinase-10 (MMP10) using HepaRG (AID 2283517). The method in brief:
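In differentiated HepaRG cultures kept in 0.5% DMSO, test chemicals act for 48 h over an eight-point range with a top dose of 100 uM. Expression is then quantified by TaqMan RT-PCR against ACTB, GAPDH and POLR2A.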

Read-out in the next test: MYC, MYC (gene 4609)
Put plainly: LTEA_HepaRG_MYC: Life Technologies and Expression Analysis (LTEA) Assay for MYC using HepaRG (AID 2283518). The procedure, abridged:
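Expression changes were scored by TaqMan qRT-PCR with ACTB, GAPDH and POLR2A normalization. Cultures in serum-free induction medium received duplicate 8-point concentration series, highest 100 uM, for 48 h; DMSO (0.5%) served as baseline.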

Read-out in test [16]: matrix metalloproteinase-3 (MMP3), MMP3 (gene 4314)
Put plainly: LTEA_HepaRG_MMP3: Life Technologies and Expression Analysis (LTEA) Assay for matrix metalloproteinase-3 (MMP3) using HepaRG (AID 2283519). The procedure, abridged: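 Human liver HepaRG cultures received chemicals (top concentration 100 uM, 0.5% DMSO) for 48 h in duplicate. MMP3 mRNA induction or loss was then assessed via TaqMan qRT-PCR with housekeeping-gene normalisation.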

Read-out in test [17]: Paternally Expressed 10 (PEG10), PEG10 (gene 23089)
Nature of the test: LTEA_HepaRG_PEG10: Life Technologies and Expression Analysis (LTEA) Assay for Paternally Expressed 10 (PEG10) using HepaRG (AID 2283520).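 For AC50: differentiated HepaRG human liver cells in serum-free induction medium with 0.5% DMSO; PEG10 transcript by qRT-PCR normalised to ACTB GAPDH and POLR2A.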 The procedure, abridged: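 Human HepaRG cultures are dosed for 48 h across an eight-point half-log series starting at 100 uM, with 0.5% DMSO as vehicle and baseline. Gain or loss of PEG10 transcript is measured by qRT-PCR and fitted in both directions.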

Chain of Hypoxia-inducible factor 1-alpha (Homo sapiens) (Q16665 whole entry, looked up): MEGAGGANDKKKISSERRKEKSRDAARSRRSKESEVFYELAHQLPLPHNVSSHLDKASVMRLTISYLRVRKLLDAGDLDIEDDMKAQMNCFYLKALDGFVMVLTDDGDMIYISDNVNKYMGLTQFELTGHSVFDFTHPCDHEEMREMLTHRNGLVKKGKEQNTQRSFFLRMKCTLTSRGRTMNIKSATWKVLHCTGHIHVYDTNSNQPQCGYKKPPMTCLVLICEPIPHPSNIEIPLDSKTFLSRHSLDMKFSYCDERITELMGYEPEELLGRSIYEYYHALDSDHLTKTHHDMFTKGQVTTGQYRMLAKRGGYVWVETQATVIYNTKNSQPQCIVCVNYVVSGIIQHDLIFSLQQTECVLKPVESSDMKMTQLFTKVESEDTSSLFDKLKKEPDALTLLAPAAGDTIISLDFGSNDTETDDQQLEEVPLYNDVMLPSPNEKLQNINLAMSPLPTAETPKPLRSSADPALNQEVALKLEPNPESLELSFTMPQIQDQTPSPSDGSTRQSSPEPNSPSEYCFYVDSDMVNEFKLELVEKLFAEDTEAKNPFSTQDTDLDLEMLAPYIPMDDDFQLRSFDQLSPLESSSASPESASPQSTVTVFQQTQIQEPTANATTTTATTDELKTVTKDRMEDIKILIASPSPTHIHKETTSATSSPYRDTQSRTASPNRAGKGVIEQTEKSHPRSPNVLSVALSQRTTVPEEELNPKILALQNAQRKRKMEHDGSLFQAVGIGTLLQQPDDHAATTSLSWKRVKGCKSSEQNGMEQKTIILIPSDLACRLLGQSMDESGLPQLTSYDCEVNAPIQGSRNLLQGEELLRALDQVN

Regarding `OCCOCCO`, the call (in test [1]; in test [2]; in test [3]; in [4]; with HGF (gene 3082); in test [5]) was inactive. Further, the compound was called inactive in test [6], in [7], in test [8], in test [9], in test [10] and in [11]. For the same compound, the outcome in test [12] is “inactive”; in test [13], “inactive”; in [14], “inactive”; in test [15], “inactive”; with MYC, MYC (gene 4609), “inactive”; in test [16], “inactive”. Moreover, the compound was classed as inactive in test [17].
As to `Nc1ccc(N=Nc2ccccc2)cc1`, the AC50 in [1] was 13.2 µM (active); in test [2], 34 µM (active); in [4], 24.6 µM (active); in test [5] it was 12.8 µM (active); in test [6] it was 30.9 µM (active); in test [10] it was 50 µM (active). The AC50 is 12.8 µM (active) in test [12], 22.3 µM (active) in test [13], 18.1 µM (active) in test [14] and 18.4 µM (active) in [17]. Further, the outcome (in test [3]; with HGF (gene 3082); in test [7]; in test [8]; in [9]; in test [11]) was inactive. Further, the outcome is “inactive” in test [15]; “inactive” with MYC, MYC (gene 4609); “inactive” in test [16].
In the case of `ClCCOCCCl`, the compound was called inactive (in [1]; in test [2]; in test [3]; in test [4]; with HGF (gene 3082); in test [5]). For the same compound, the compound was classed as inactive in test [6], in test [7], in test [8], in [9], in [10] and in [11]. The outcome in test [12] was “inactive”; in test [13] it was “inactive”; in test [14], “inactive”; in test [15] it was “inactive”; with MYC, MYC (gene 4609), “inactive”; in [17], “inactive”.
